Where “and” joins values, the source holds several entries; their conditions need not be identical. Identical values can stand only once. Inconclusive results are not listed. Some compounds were tested as several samples or in several runs, with calls that do not always agree. Calls of active or inactive are those of the source. Unless noted, the call rests on the fitted dose curve; in most records, active means well fitted curve in the direction sought with a large enough effect in the repeat runs; inconclusive means weak or mixed curves; inactive means no such curve, though single readings can be large; an effect the other way counts as inactive or inconclusive.

A short description of assay [1]: qHTS assay to identify small molecule agonists of the hypoxia (HIF-1) signaling pathway - cell viability counter screen (AID 1224844; calls by dose curve; further: nearly all actives have a fitted effect of over 50% in size; further: potency means the concentration at half of the fitted maximal effect). In a few lines:
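Cytotoxicity measured by CellTiter-Glo ATP luminescence in the wells also read for beta-lactamase signal. Cells were HRE-bla ME-180 (2,000/well, 0.5% dialyzed FBS), exposed to compounds for 17 h at 37C.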
(In general: qHTS replaces the single test concentration by a dilution series.)

The nature of assay [2]: qHTS assay to identify small molecule agonists of H2AX - cell viability counter screen (AID 1224847; calls by dose curve; further: nearly all actives have a fitted effect of over 30% in size; further: potency means the concentration at half of the fitted maximal effect). The essentials:
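Wild-type CHO-K1 cells (10% FBS medium) were plated overnight at 37C, exposed to compounds at 15 concentrations for 3 hr at 37C (0.76% DMSO final), and viability was read as CellTiter-Glo luminescence after 30 min at room temperature.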

The nature of assay [3]: qHTS RealTime-Glo MT Cell Viability Assay in HepG2 cells - 24 hour (AID 1224867). Further: nearly all actives have a fitted effect of over 50% in size. Further: potency means the concentration at half of the fitted maximal effect. In a few lines:
(§1)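 Compound treatment began 5 h after plating HepG2 cells (600/well) with NanoLuc luciferase and prosubstrate. Plates stayed at 37 C for 40 h; luminescence was captured at six time points, 0 h through 40 h.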

Assay [4] in a line: qHTS RealTime-Glo MT Cell Viability Assay in HEK293 cells - 32 hour (AID 1224868). Further: nearly all actives have a fitted effect of over 50% in size. Further: potency means the concentration at half of the fitted maximal effect. In a few lines: (§2)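 Quantitative high-throughput screen of the Tox21 10K library in HEK293: cells and RealTime-Glo reagents plated together, compound added at 5 h, luminescence monitored through 40 h at 37 C.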
Assay [5] is described as follows: A CellTox Green Cytotoxicity Assay to monitor cytotoxicity in HEK293 cells - 0 hour (AID 1224869). Further: nearly all actives have a fitted effect of over 50% in size. Further: potency means the concentration at half of the fitted maximal effect. On Cytotoxicity: on the % scale 0 is the no-effect control and ±100 the full control effect. The essentials: (§3)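 Fluorescence from a DNA-binding dye excluded by viable cells was measured repeatedly in the same HEK293 wells (600 cells/well) during continuous compound exposure at 37 C. Each assay gives one read point: 0, 8, 16, 24, 32 or 40 h.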
Assay [6] is described as follows: A CellTox Green Cytotoxicity Assay to monitor cytotoxicity in HEK293 cells - 40 hour (AID 1224871). Further: nearly all actives have a fitted effect of over 45% in size. Further: potency means the concentration at half of the fitted maximal effect. The essentials: as §3
Assay [7] in a line: qHTS RealTime-Glo MT Cell Viability Assay in HEK293 cells - 16 hour (AID 1224872). Further: nearly all actives have a fitted effect of over 50% in size. Further: potency means the concentration at half of the fitted maximal effect. The essentials: as §2
Assay [8] in a line: qHTS RealTime-Glo MT Cell Viability Assay in HepG2 cells - 8 hour (AID 1224873). Further: nearly all actives have a fitted effect of over 55% in size. Further: potency means the concentration at half of the fitted maximal effect. The essentials:
(§4)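 HepG2 cells mixed with RealTime-Glo MT reagents (NanoLuc plus cell-permeant prosubstrate) were seeded at 600 cells/well, incubated 5 h at 37 C/5% CO2, then pinned with compounds in DMSO; nonlytic luminescence tracked viability during 40 h treatment.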

A short description of assay [9]: qHTS RealTime-Glo MT Cell Viability Assay in HEK293 cells - 40 hour (AID 1224874). Further: nearly all actives have a fitted effect of over 50% in size. Further: potency means the concentration at half of the fitted maximal effect. On max response: on the % scale 0 is the no-effect control and ±100 the full control effect. The settings on record: RealTime-Glo luminescence; max response: stronger effect = lower value. In a few lines: (§5)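 Luminescence, which tracks viable cell number through reduction of the prosubstrate to a NanoLuc substrate, was read over continuous 37 C culture. Cells (600/well) were premixed with reagent and rested 5 h before 23 nL of compound in DMSO was pinned.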

Assay [10] in a line: A CellTox Green Cytotoxicity Assay to monitor cytotoxicity in HEK293 cells - 24 hour (AID 1224875). Further: nearly all actives have a fitted effect of over 45% in size. Further: potency means the concentration at half of the fitted maximal effect. On activity change: on the % scale 0 is the no-effect control and ±100 the full control effect. The essentials:
as §3

A short description of assay [11]: A CellTox Green Cytotoxicity Assay to monitor cytotoxicity in HepG2 cells - 16 hour (AID 1224876). Further: nearly all actives have a fitted effect of over 45% in size. Further: potency means the concentration at half of the fitted maximal effect. The essentials:
(§6)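 Real-time cytotoxicity: fluorescence of a cell-impermeant cyanine dye binding DNA of dead HepG2 cells, measured repeatedly (0–40 h) during compound exposure at 37 C. Cells seeded 600/well with reagent, dosed after 5 h.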

Assay [12] is described as follows: qHTS RealTime-Glo MT Cell Viability Assay in HepG2 cells - 32 hour (AID 1224877). Further: nearly all actives have a fitted effect of over 55% in size. Further: potency means the concentration at half of the fitted maximal effect. The essentials:
as §1

A short description of assay [13]: qHTS RealTime-Glo MT Cell Viability Assay in HEK293 cells - 0 hour (AID 1224880). Further: top concentration of the series differs between compounds; on the % scale 0 is the no-effect control and ±100 the full control effect; nearly all actives have a fitted effect of over 45% in size. The essentials: as §5
Assay [14] can be described thus: qHTS assay to identify small molecule agonists of H2AX (AID 1224845; active means well fitted activation curve with a large enough effect in the signal ratio in the repeat runs, not every such curve was filed as active; the % refers to the signal ratio; further: potency means the concentration at half of the fitted maximal effect). The essentials: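 Wild-type CHO-K1 cells plated overnight, then exposed 3 hr at 37C to compounds at 15 concentrations (0.76% DMSO). Lysed, then HTRF anti-pH2AX(S139)-cryptate/anti-H2AX-d2 detection after 24 hr at room temperature; emissions 665 and 620 nm.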
The nature of assay [15]: qHTS assay to identify small molecule agonists of the hypoxia (HIF-1) signaling pathway (AID 1224846; active means well fitted activation curve with a large enough effect in the signal ratio in the repeat runs, not every such curve was filed as active; the % refers to the signal ratio; further: on the % scale 0 is the no-effect control and ±100 the full control effect). In a few lines: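 Compounds added to ME-180 cells carrying hypoxia-response-element beta-lactamase reporter (0.5% dialyzed FBS, 5 h preplating), 17 h at 37C; agonist activity detected by CCF4-AM B/G FRET read-out.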
Assay [16] in a line: qHTS assay to identify small molecule agonists of the estrogen related receptor (ERR) signaling pathway from Tox21 library (AID 1224849; calls by dose curve; further: on the % scale 0 is the no-effect control and ±100 the full control effect; nearly all actives have a fitted effect of over 15% in size). As to conditions: ERR reporter cell line, ONE-Glo luciferase, 18 h. In a few lines:
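Luminescent agonist read-out (One-Glo, 30-minute room-temperature incubation) following 18-hour compound treatment at 37 C of the ERR cell line, which had been plated 6 hours before dosing.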

Assay [17] can be described thus: qHTS RealTime-Glo MT Cell Viability Assay in HepG2 cells - 40 hour (AID 1224870). Further: nearly all actives have a fitted effect of over 50% in size. Further: potency means the concentration at half of the fitted maximal effect. In a few lines: as §4
Assay [18] can be described thus: A CellTox Green Cytotoxicity Assay to monitor cytotoxicity in HepG2 cells - 24 hour (AID 1224878). Further: nearly all actives have a fitted effect of over 45% in size. Further: potency means the concentration at half of the fitted maximal effect. The essentials: as §6
Assay [19] in a line: A CellTox Green Cytotoxicity Assay to monitor cytotoxicity in HepG2 cells - 40 hour (AID 1224879). Further: nearly all actives have a fitted effect of over 40% in size. Further: potency means the concentration at half of the fitted maximal effect. In a few lines: as §6
Assay [20] can be described thus: qHTS assay to identify small molecule antagonists of the estrogen related receptor (ERR) signaling pathway from Tox21 library (AID 1224848). The essentials: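 Tox21 10K compounds in DMSO tested for ERR pathway antagonism in NTP's ERR cell line; 18 h, 37 C exposure; ONE-Glo luminescence.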

In the case of `N#Cc1c(Cl)c(Cl)c(Cl)c(C#N)c1Cl`, the Potency in [1] is 3.03 µM (active) and 3.09 µM (active); in [2] it was 55.6 µM (active); in assay [3], 21.5 µM (active) and 4.9 µM (active); in assay [4], 1.7 µM (active) and 1.23 µM (active); in assay [6], 6.79 µM (active) and 5.49 µM (active); in assay [7], 3.4 µM (active) and 1.55 µM (active). Moreover, the Potency was 42.8 µM (active) and 11 µM (active) in assay [8]; 1.7 µM (active) and 1.1 µM (active) in assay [9]; 12.1 µM (active) and 9.77 µM (active) in assay [10]; 24.1 µM (active) and 6.92 µM (active) in assay [11]; 19.1 µM (active) and 3.89 µM (active) in [12]. Besides, the Potency entry in assay [5] and in assay [13] was “inactive” throughout.
As for `CC(C)=CC1C(C(=O)OCN2C(=O)C3=C(CCCC3)C2=O)C1(C)C` (stereo not given), the Potency result in assay [1], in assay [14], in assay [3], in [4], in assay [5] and in assay [17] was “inactive” each time. The Potency result in assay [6], in [7], in assay [8], in assay [10], in [11] and in assay [12] was “inactive” each time. Besides, the Potency entry in [18], in assay [19] and in [13] was “inactive” throughout. In addition, the result in assay [15] was inactive. Further, the values for the activity change, positive = activation in [16] (at 42.5 µM (top of the series)) and in [16] (at 92.4 µM (top of the series)) were -16.7% (inactive) and -22.5% (inactive), respectively. In addition, the max response in assay [9] is 2.99% (inactive).
In the case of `CN(C)c1nc(=O)n(C2CCCCC2)c(=O)n1C`, the Potency entry in assay [1], in assay [14], in assay [2], in [3], in [4] and in assay [5] was “inactive” each time. For the same molecule, the Potency result in [6], in assay [7], in assay [8], in assay [10], in assay [11] and in assay [12] was “inactive” each time. The Potency entry in assay [18] and in assay [13] was “inactive” each time. The call in assay [15] was inactive. For the same molecule, in assay [9], the max response was 6.15% (inactive) and 0.589% (inactive).
On to `CC1(C)C(C(=O)OC(C#N)c2cccc(Oc3ccccc3)c2)C1(C)C` (stereo not given), for which the Potency result in [1], in [14], in assay [3], in assay [4], in assay [5] and in [17] was “inactive” throughout. Besides, the Potency result in [6], in [7], in assay [10], in assay [11], in assay [12] and in [19] was “inactive” each time. Also, the Potency entry in assay [13] is “inactive”. For the same molecule, in assay [15], the molecule was classed as inactive. Moreover, the Potency is 30.9 µM (active) in assay [20] and 22 µM (active) in assay [9]. The activity change, positive = activation in [16] (at 92.4 µM (top of the series)) was -46.1% (inactive) and -24.4% (inactive). Moreover, in assay [9], the max response is -25.9% (inactive).
As for `C[C@]12CCC(=O)C=C1CC[C@@H]1[C@@H]2CC[C@@]2(C)[C@H]1CC[C@]2(C)O`, the Potency entry in assay [1], in assay [3], in [17], in assay [8], in assay [12] and in [13] was “inactive” in each case. Further, the call in assay [15] was inactive. Besides, the Potency in [2] is 71.9 µM (active) and inactive; in assay [4] it was 22.1 µM (active); in assay [5], 44 µM (active) and inactive; in assay [6], 49.4 µM (active) and inactive; in assay [7], 19.7 µM (active); in assay [9], 19.7 µM (active). Besides, the Potency in [11] is 22.1 µM (active) and inactive; in [18], 35 µM (active); in assay [19], 19.7 µM (active) and 23.9 µM (active).
As for `CC(C)(c1ccccc1)c1ccc(O)c(C(C)(C)c2ccccc2)c1`, the Potency in assay [1] was 21.7 µM (active) and 21.9 µM (active); in assay [14], 39.7 µM (active); in assay [2] it was 28.1 µM (active) and 56.6 µM (active); in assay [20], 42.9 µM (active) and 48.6 µM (active); in [3], 54.4 µM (active) and 43.6 µM (active); in [4], 19.3 µM (active) and 30.9 µM (active). Also, the Potency is 49 µM (active) in assay [17]; 24.3 µM (active) and 43.6 µM (active) in [6]; 21.7 µM (active) and 43.6 µM (active) in [7]; 48.5 µM (active) and 38.9 µM (active) in [8]; 17.2 µM (active) and 43.6 µM (active) in assay [9]; 43.2 µM (active) and 49 µM (active) in assay [10]. Besides, the Potency in assay [11] was 48.5 µM (active) and 43.6 µM (active); in assay [12], 49 µM (active); in assay [19] it was 54.4 µM (active) and 43.6 µM (active). Also, the activity change, positive = activation in assay [16] (at 92.4 µM (top of the series)) is -71.4% (inactive) and -64.9% (inactive). The Potency entry in assay [5] and in assay [13] was “inactive” throughout.

The values above are taken from PubChem BioAssay (Tox21).
